# About 79,000 compounds went through this panel and 15% of them were active in at least one assay; those are over-represented in the sample as a whole. Values without a mark were called inactive. Activity calls are given as the source filed them. No stated cut-off is given here; in the data, active means growth inhibition above about 70%; inactive means the rest.
# What was measured:
# [1] = NCI Yeast Anticancer Drug Screen. Data for the rad50 strain (AID 155);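 further: 0% = growth of vehicle-only cultures of the same strain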; conditions: S. cerevisiae rad50 strain growth inhibition; at 50.0 µM; hits give high values
# Summary of the method: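 Compounds were tested on a yeast strain with an engineered DNA damage repair alteration; the reported value is growth inhibition normalised to vehicle treatment.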
# [2] = NCI Yeast Anticancer Drug Screen. Data for the mec2-1 strain (AID 157); conditions: S. cerevisiae mec2-1 strain, at 50.0 µM, hits give high values
# Summary of the method: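 mec2-1 yeast strain, carrying an alteration in DNA damage repair or cell cycle control, was exposed to compounds; growth inhibition was measured relative to vehicle-treated controls.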
# [3] = NCI Yeast Anticancer Drug Screen. Data for the sgs1 mgt1 strain (AID 161);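 further: 0% = growth of cultures given vehicle only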; conditions: S. cerevisiae sgs1 mgt1 strain, at 50.0 µM, hits give high values
# Summary of the method: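 Growth of a repair-deficient yeast mutant was monitored after compound treatment and expressed as inhibition relative to vehicle-treated cultures.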
# [4] = NCI Yeast Anticancer Drug Screen. Data for the cln2 rad14 strain (AID 165);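 further: 0% = growth equal to vehicle treated cultures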; conditions: S. cerevisiae cln2 rad14 strain, at 50.0 µM, hits give high values
# Summary of the method: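 Yeast carrying cln2 and rad14 alterations (cell cycle control and DNA damage repair) were exposed to compounds. Growth inhibition was measured against vehicle-treated controls.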
# [5] = NCI Yeast Anticancer Drug Screen. Data for the bub3 strain (AID 167); conditions: S. cerevisiae bub3 mutant strain, at 50.0 µM, hits give high values
# Summary of the method: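 Growth of a checkpoint-deficient yeast mutant is measured after compound exposure. Values represent inhibition relative to vehicle.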
# [6] = NCI Yeast Anticancer Drug Screen. Data for the mlh1 rad18 strain (AID 175); conditions: S. cerevisiae mlh1 rad18 strain growth inhibition; at 50.0 µM; hits give high values
# Summary of the method: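 Growth inhibition of the yeast strain was measured after compound exposure and expressed relative to vehicle-treated controls. The strain carries defined defects in DNA damage repair.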
Compound,growth inhibition [1],growth inhibition [2],growth inhibition [3],growth inhibition [4],growth inhibition [5],growth inhibition [6]
CC(=O)c1ccc(O)c(C)c1,-9.3%,-8.9%,-6.55%,5.5%,-8.1%,-0.2%
CCN(CC)CCN(C)C(=O)C(=O)c1ccccc1,-20.1%,-0.85%,-10.6%,9.75%,4.8%,-8.2%
NN1C(=O)Cc2ccc(Cl)cc21,9.1%,-0.7%,-2.9%,-33.5%,-3.15%,2.1%
N#Cc1ccccc1C#N,-0.8%,-5%,-7.7%,-13.9%,-4.7%,-0.4%
CN(C)CCSc1nc2ccccc2o1,12.2%,20.8%,27.7%,21.1%,16.9%,32.9%
CC1C(c2ccccc2)(N(C)C)CS1(=O)=O (stereo not given),-3.15%,-8.5%,-6.4%,-74.7%,12.7%,-8.6%
CCOC(=O)c1cc2cc(Br)ccc2[nH]1,2%,-24%,8.5%,5.9%,-2.7%,20.4%
CC(C)(CO)C(Cl)C(=O)NCCC(=O)O (stereo not given),-6.05%,-14.9%,-13%,-2%,15.7%,-13.4%
O=C1Nc2c(Cl)cc(Cl)cc2C1=O,7.9%,45.1%,37.7%,-2.75%,38%,91.8% (active)
CCC(C#N)NC(=O)NC(C#N)CC (stereo not given),0.75%,14.6%,-9.7%,-1.6%,-16.9%,-42.1%
CC(=O)CSCc1ccccn1,5.05%,15%,-18.6%,10.2%,22.6%,-1.9%
N=Cc1ccccc1O,-3.3%,-10.3%,-4.8%,7.8%,2.9%,2.55%
CC(C)(O)C(O)COc1c2c(cc3oc(=O)ccc13)OCO2 (stereo not given),26.3%,3.5%,18.9%,-1.35%,31.9%,25.6%
Cc1cc(/C=N/NC(=O)c2ccccc2NC(=O)c2ccccc2Cl)ccc1O,20.6%,9.8%,39.2%,11.9%,9.1%,34.8%
c1ccc(C2Nc3ccccc3NC2c2ccccc2)cc1 (stereo not given),29.5%,5.75%,24.4%,20.9%,60.6%,56.8%
C/C=C/COc1cc2c(cc1C(C)c1ccc(OC)cc1)OCO2 (stereo not given),-9.3%,-0.95%,-6.15%,24.4%,-3.85%,-1.2%
CC(=O)n1oc2ccc(Br)cc2c1=O,-3.6%,1.2%,-7.8%,-5.4%,9.25%,9.75%
CCOC(=O)/C=C(/C)C#N,-9.65%,-3.7%,-11.8%,7.4%,9.55%,2.9%
CC(C)NC(c1ccccc1)c1ccccc1,0.3%,-11.7%,-6.9%,10.2%,1.6%,2.9%
CCOC(=O)C(O)(NC(C)=O)C(F)(F)F (stereo not given),27.9%,-3.9%,-0.8%,17.4%,0.2%,-47.4%

Compound,growth inhibition [1],growth inhibition [2],growth inhibition [3],growth inhibition [4],growth inhibition [5],growth inhibition [6]
CCCCNCC(=O)Nc1ccc(C(=O)OC(C)C)cc1,-1.9%,-18.1%,-5.95%,-35.3%,10.8%,-1.75%
Cc1c(-c2ccccc2)[nH]c2cc(Cl)ccc2c1=O,-28.9%,2.55%,-16.4%,13%,16.9%,-10.3%
CCOC(=O)c1ccc(CSc2ccc(N)cc2)c([N+](=O)[O-])c1,-0.6%,7.15%,17.4%,11.4%,2.3%,20.2%
COC(=O)/C=C(/C=C1/C(C#N)=C(N)N(c2ccc(Cl)cc2)C1(C)/C(=C/C(=O)OC)C(=O)OC)C(=O)OC (stereo not given),-3.15%,-11.4%,2.5%,6.95%,21.8%,10.7%
O=[N+]([O-])c1ccc(N/N=C(/c2ccccc2)C2CCCC2)c([N+](=O)[O-])c1,11.4%,18.6%,12.8%,7.9%,11.9%,12.9%
COC(=O)c1ccc(/C=C2\N=C(C)OC2=O)cc1,-17.9%,-28.6%,0.6%,12.2%,-22.8%,-17.9%
Cc1cc(Br)c(NC(=S)SCc2ccc(Cl)cc2)cc1C,88.2% (active),80% (active),82.6% (active),63.5%,80% (active),95.8% (active)
CCN(CC)C(=O)c1ccc(C)c(N=NN(C)C)c1,-5.7%,-36.2%,-20.9%,-0.15%,-19.9%,-8.75%
O=S(=O)(O)ON=C1c2ccccc2-c2ccccc21,0.6%,-10.7%,10.4%,10.4%,6.55%,-13.6%
O=C(NC(=S)Nc1ccsc1)c1ccccc1,14.6%,0.7%,2.6%,8.85%,-2.15%,-6.35%
Cn1c(=O)c(C(c2ccccc2)c2c(O)c3ccccc3n(C)c2=O)c(O)c2ccccc21,12.1%,6.5%,-19.2%,-34%,2.8%,15.8%
C=CCn1c(SCc2ccccc2)nccc1=O,25.1%,-10.8%,16.9%,-33%,7.15%,8.9%
CCOC(=O)Nc1ccc(NC(C)=O)cc1,2.45%,0.65%,1.3%,-62.7%,-23.8%,-22.6%
CC1=CC(=O)C(C(C)C)=CC1=Nc1ccc(N(C)C)cc1,-24.9%,-26.3%,-12.4%,-33%,42.4%,-12.3%
C(=N\N(CCCCN(/N=C/c1ccccc1)c1ccccc1)c1ccccc1)/c1ccccc1,38.5%,11.2%,13.8%,21.8%,-11.8%,23.9%
OCCO,-26.4%,-24.1%,-49.3%,-31.6%,-32%,-30.6%
Nc1nc(N)c(-c2ccc(Cl)cc2)c(CNc2cccc([N+](=O)[O-])c2)n1,90.9% (active),91.3% (active),97.7% (active),95% (active),98.1% (active),99.2% (active)
O=C1NC(CN2CCC(O)CC2)C(=O)NC1CN1CCC(O)CC1 (stereo not given),0.6%,7.7%,-10.2%,2.4%,-1.05%,-0.35%
Cc1cccc(N=Nc2ccc(O)c(CN(C)C)c2)c1,-17%,8.9%,-0.35%,-5.5%,29.1%,20.2%
COc1cc2c(c(OC)c1OC)-c1ccc(OC)c(=O)cc1C(NC(=O)c1ccc(N=[N+]=[N-])cc1)CC2 (stereo not given),51.4%,74.8% (active),8.5%,-4.7%,-4.6%,87.3% (active)
